FMDV antiviral – High Throughput Screening for Foot and Mouth Disease Virus Antivirals; 410,000 compounds, 1.2% hits; FMDV antiviral cell-based qHTS; Potency, µM (highest dose often 57.9 µM), for inactives: at the top dose activity change, negative = inhibition, usual class: inhibitors; calls by dose curve; tested in HEK293T cells; note: read-out not given here; potency is the fitted concentration of half-maximal effect; nearly all actives have a fitted effect of over 45% in size
Giardia FBPA inh – qHTS Assay for Inhibitors of Fructose-1,6-bisphosphate Aldolase from Giardia Lamblia; A8B2U2; purified Giardia FBPA; Potency, µM (highest dose often 59.6 µM), for the others: at the highest dose activity, negative = inhibition, usual class: inhibitors; 290,000 compounds, 0.71% hits; note: potency is the fitted concentration of half-maximal effect; nearly all actives have a fitted effect of over 55% in size
Target sequence (A8B2U2 whole entry, looked up): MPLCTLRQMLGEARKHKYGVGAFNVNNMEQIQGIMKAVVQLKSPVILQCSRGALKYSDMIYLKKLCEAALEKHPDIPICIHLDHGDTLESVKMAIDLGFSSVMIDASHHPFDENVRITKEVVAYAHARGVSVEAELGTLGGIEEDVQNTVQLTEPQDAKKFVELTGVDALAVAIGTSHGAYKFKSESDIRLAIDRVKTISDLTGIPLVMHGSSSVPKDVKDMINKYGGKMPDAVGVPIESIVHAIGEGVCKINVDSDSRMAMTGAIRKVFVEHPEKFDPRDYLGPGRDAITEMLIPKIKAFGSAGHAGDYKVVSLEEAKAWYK
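Giardia FBPA (40 nM reagent) was preincubated 10 min at RT with compound (up to 57.5 uM final), then substrate plus GAPDH/TPI/NAD/arsenate coupling system with diaphorase/resazurin was added; resorufin fluorescence (525/598 nm) was read after 20 min.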
HCV inh – qHTS Assay for Inhibitors of Hepatitis C Virus (HCV). Huh7.5.1 HCVcc-Cre infection, luciferase reporter, 44 h. Potency, µM (series often up to 41.8 µM), inactives show at the top dose activity change, negative = inhibition, usual class: inhibitors. 340,000 compounds, 3.4% hits; note: potency is the fitted concentration of half-maximal effect
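Infectious HCVcc-Cre (~0.5 moi) was added to cells just after compound, with cells seeded 4 h earlier at 1,000 per well. Luciferase activity after 44 h culture reported infection; substrate was incubated 15 min at room temperature before reading.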
MARV entry inh – qHTS for inhibitors of binding or entry into cells for Marburg Virus. 300,000 compounds, 1.8% hits. AID 540276, 2011. Potency, µM (series often up to 37.8 µM), without a hit: at the highest dose activity change, negative = inhibition, most hits filed as inhibitors. Marburg virus pseudotyped entry inhibition, cell reporter; calls by dose curve; tested in HEK293 cells; note: potency is the fitted concentration of half-maximal effect
LASV entry inh – qHTS for Inhibitors of binding or entry into cells for Lassa Virus; Lassa virus pseudotype entry inhibition, cell reporter; Potency, µM (doses to about 37.9 µM), for inactives: at the highest dose activity change, negative = inhibition, hits mostly inhibitors; 300,000 compounds, 1.2% hits; AID 540256, 2011; calls by dose curve; tested in HEK293 cells; note: potency is the fitted concentration of half-maximal effect; nearly all actives have a fitted effect of over 50% in size
HCMV inh – qHTS Assay for inhibitors of the human cytomegalovirus (HCMV). HFF cells, HCMV-luciferase reporter, 72 h; active compounds read low. AID 1259415, 2018. 410,000 compounds, 4.5% hits. activity change, negative = inhibition, % at 57.5 µM; in the data active = activity change below about -60%; inconclusive = no clear call, values can overlap the other calls; inactive = above about -39%
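HFF cells seeded 16 h at 37C, treated with compounds, infected with luciferase-reporter HCMV at MOI 1 PFU/cell; luciferase read at 72 h post infection, normalized to buffer-only and Salinomycin controls.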
An asterisk follows results filed as active; ? = inconclusive; . = no result given; ! = not active in a repeat; [ ] = remark or other dose. An excerpt weighted towards active compounds, which were near 8.3% of everything screened. Unless noted, calls come from the whole dose curve; as a rule, active = well fitted curve in the direction sought with a large enough effect; inconclusive = small, poorly fitted or top-dose-only effect, or another doubt; inactive = no such curve, though single readings can be large; an effect the other way counts as inactive or inconclusive. % is set by controls: 0 for no effect and ±100 for the full control effect.

SMILES | FMDV antiviral | Giardia FBPA inh | HCV inh | MARV entry inh | LASV entry inh | HCMV inh
Cc1[nH]c2ccccc2c1/C=C/c1nc2ccccc2c(=O)[nH]1 | 22.7% | -9.5% | -23.7% | ? | ? | 96.3
O=C(N/N=C(\Cc1ncc[nH]1)c1ccccc1)c1ccncc1 | -22.0% | ? | ? | ? | ? | -91.3*
O=C(N/N=C(\Cc1ncc[nH]1)c1ccccc1)c1cccnc1 | -4.5% | ? | ? | ? | ? | ?
C[C@@H]1CN([C@@H](C)CO)C(=O)CCCn2cc(nn2)CO[C@H]1CN(C)C(=O)c1ccc(N2CCN(C)CC2)cc1 | . | . | . | . | . | -19.8
COc1cccc(Nc2ncc3ncc(=O)n(C)c3n2)c1 | 13.8% | -24.5% | . | . | . | .
COc1ccc(-c2cn3cc(C)ccc3n2)cc1Br | 0.0% | -20.1% | ? | 14.1µM* | ? | 193.7
C/C(=N/NC(=O)CNC(=O)COc1cccc(C)c1)c1ccco1 | 1.5% | 7.4% | 28.0% | ? | -0.6% | 0.6
NC(=O)[C@H]1CC2(CC(c3cccc(NC(=O)CC(c4ccccc4)c4ccccc4)c3)=NO2)CN1C(=O)CC(c1ccccc1)c1ccccc1 (some centres undefined) | -14.3% | -5.1% | -20.5% | . | . | -33.2
N#CC(C#N)=C1C=CC=CN1/C(=C\c1ccco1)C(=O)c1ccc(Cl)cc1 | ? | -4.9% | ? | ? | ? | -97.2*
CCN(CC(=O)Nc1c(F)cccc1F)C(=O)CSCC(=O)Nc1ccc(OC)cc1 | -1.6% | . | 11.7% | 22.3% | 20.8% | ?
CCN1CCN(c2ccc(NC(=O)CCc3c(C)nc4c(-c5ccc(F)cc5)c(C)nn4c3C)cc2)CC1 | -25.8% | 0.0% | 2.51µM* | . | . | -60.2*
COC(=O)c1c(NC(=O)c2ccccc2)sc(Cc2ccccc2)c1C | 4.1% | 3.3% | 0.1% | 4.2% | -6.7% | -62.4*
COc1ccc(CN2CCOc3ccc(CN4CCC(O)(c5cccnc5)CC4)cc3C2)cc1OC | -28.0% | . | . | . | . | .
N=c1n(CCN2CCCC2)c2ccccc2n1CC(O)c1ccc(Cl)c(Cl)c1 (centres undefined) | ? | -8.4% | 11.2µM* | . | . | -98.6*
Cc1ccc(NS(=O)(=O)c2ccc3nc(-c4ccccc4)[nH]c3c2)c(Cl)c1 | -15.1% | . | . | -2.2%[46.1 µM] | -8.0%[46.1 µM] | -15.7
CCC(C(=O)Nc1nc(C)c(C(=O)OC)s1)c1ccccc1 (centres undefined) | -18.6% | -2.8% | 13.0% | -10.6%[46.1 µM] | 21.4%[46.1 µM] | 4.4
CC(=O)OCCC(C)CCC=C(C)C (centres undefined) | -12.9% | -0.3% | . | . | . | .
Clc1ccc2c(c1)c1cc(Cl)ccc1n2CN1CCOCC1 | -6.4% | 4.0% | 22.4µM* | -21.8% | ? | ?
CN(C)c1ccc(N=Nc2ccc(C(=O)O)cc2)cc1 | 11.2µM* | ? | 16.1% | 2.82µM* | 7.08µM* | -15.3
CNC(=S)NC1CC2CCCC(C1)N2Cc1ccc(C)cc1 (centres undefined) | -18.3% | -6.5% | ? | 4.61µM* | 14.6% | -3.8
COc1ccc2oc(=O)c(-c3csc(Nc4ccc(O)cc4)n3)cc2c1 | ? | -5.8% | 11.2µM* | ? | 10µM* | ?
Fc1ccc(Nc2nc(-c3ccncc3)cs2)cc1 | 10.5% | 0.6% | ? | -61.4% | 11.6% | 71.1
COc1ccccc1-c1c(C)nn2c(N3CCN(c4ccc(Cl)cc4)CC3)cc(C)nc12 | ? | . | . | . | -1.6%[46.1 µM] | -13.8
O=c1cc(-c2ccccc2)oc2ccccc12 | 47.6% | . | ? | . | . | 19.6
CCCCNc1nc(C)nc2c1nc(-c1ccccc1)n2CC1CCN(C)CC1 | . | 1.9% | . | . | . | .
SMILES | FMDV antiviral | Giardia FBPA inh | HCV inh | MARV entry inh | LASV entry inh | HCMV inh
CCC(C(=O)Nc1sc(C(N)=O)c(C)c1C(=O)OC)c1ccccc1 (centres undefined) | -22.3% | -12.6% | -35.8% | 12.6µM* | . | 11.6
COC(=O)CC1C(=O)NC(C)=C1C(=O)OC (centres undefined) | . | 11.5% | . | . | . | .
c1ccc(CN2CCC3(CC2)Nc2ccccc2CO3)cc1 | 13.7% | -9.4% | -3.3% | -19.3% | -1.3% | -0.2
Brc1ccc(-c2csc(Nc3nc(-c4ccc(Br)cc4)cs3)n2)cc1 | -1.4% | 0.5% | -29.5% | -17.9%[46.1 µM] | -12.4%[46.1 µM] | -86.7*
NNC(=O)Cn1c2c(c3c1CCCC3)CCCC2 | . | . | . | 1.0%[46.1 µM] | . | .
Cc1cc(OCCOCCNCc2ccccc2)ccc1C(C)C | -25.7% | ? | -17.0% | . | . | -8.7
COc1ccc(Cl)cc1NCCC(O)c1ccc(F)cc1 (centres undefined) | -24.7% | 2.2% | 7.08µM* | . | . | -29.6
O=C(COc1ccccc1F)Nc1ccc(S(=O)(=O)NCc2ccco2)cc1 | ? | 6.9% | -8.2% | -27.4% | ? | -20.1
CCc1ccc(NS(=O)(=O)c2c(-c3ccccc3)csc2C(=O)OC)cc1 | 23.0% | . | . | . | ? | -13.8
COc1cc2c(cc1OC)C(C)N(C(=O)c1cc3c(s1)-c1c(C)cccc1OC3)CC2 (centres undefined) | -17.8% | -8.9% | ? | -3.0% | -20.4% | ?
COc1ccc(N2CCN(C(CNC(=O)c3ccc(C)cc3)c3ccc4c(c3)OCO4)CC2)cc1 (centres undefined) | -18.3% | . | . | . | ? | -6.5
COC(=O)C1=C(c2cc3ccccc3s2)C[C@@H]2CC[C@H]1N2C(=O)NCc1ccc(C(F)(F)F)cc1 | -29.7% | . | 11.2µM* | . | . | -5.6
CCOC(=O)Nc1ccc2c(CN(C)Cc3ccc(F)cc3)cc(=O)oc2c1 | 12.4% | 3.2% | -12.5% | 21.0%[46.1 µM] | . | -91.8*

High-throughput results: PubChem, National Center for Advancing Translational Sciences (NCATS)
